Assay outcomes: PubChem BioAssay, The Scripps Research Institute Molecular Screening Center
A selection: hits, their analogues and other compounds. The true share with any hit is near 1.8%.
PP5 inh = inhibitors of human protein phosphatase 5 (PP5). P53041. purified PP5c, OMFP substrate fluorescence. inhibition, % at 6.7 µM. actives 0.18% (n = 320,000). AID 1987;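 active means inhibition above the campaign's mean inhibition across all tested compounds plus 3 SD, cut at about 9.5% in these data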;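 further: 0% = DMSO only and 100% = 100 µM cantharidin control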
Target sequence (P53041 whole entry, looked up): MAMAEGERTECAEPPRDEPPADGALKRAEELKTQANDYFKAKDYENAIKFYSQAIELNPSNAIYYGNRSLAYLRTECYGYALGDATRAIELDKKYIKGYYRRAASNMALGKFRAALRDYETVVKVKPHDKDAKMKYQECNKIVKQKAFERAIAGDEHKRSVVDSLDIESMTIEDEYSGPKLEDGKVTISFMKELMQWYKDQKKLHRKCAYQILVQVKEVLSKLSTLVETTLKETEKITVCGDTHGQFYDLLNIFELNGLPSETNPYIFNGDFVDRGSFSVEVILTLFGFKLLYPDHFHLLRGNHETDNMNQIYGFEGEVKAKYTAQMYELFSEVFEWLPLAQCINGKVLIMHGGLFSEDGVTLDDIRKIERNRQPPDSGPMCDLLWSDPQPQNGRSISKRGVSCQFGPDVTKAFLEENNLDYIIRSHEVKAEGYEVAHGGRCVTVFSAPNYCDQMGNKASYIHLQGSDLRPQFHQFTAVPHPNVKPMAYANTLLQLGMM
Fam108B inh = blocks mouse Fam108B hydrolase in RBBP9 counter-screen | recombinant Fam108B, FP-Rh probe fluorescence polarization | AID 1947 | actives 0.33% (n = 300,000) | inhibition, % at 9.51 µM;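 active means inhibition above the screen mean inhibition plus 3 SD, computed separately per campaign, cut at about 18% in these data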;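 further: inhibitors lower polarization as less probe binds the enzyme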
LYPLA2 inh = blocks human lysophospholipase 2, a PME1 counter-screen; AID 2177; inhibition, % at 5.9 µM; O95372; recombinant LYPLA2, FP-Rh probe fluorescence polarization; actives 0.38% (n = 320,000);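 active means inhibition above the screen-wide mean plus 3 SD, limit set per campaign, cut at about 26% in these data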;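 further: 0% = LYPLA2 with DMSO and 100% = wells lacking LYPLA2 enzyme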
LYPLA1 inh = LYPLA1 (human) inhibition in PME1 counter-screen; actives 0.16% (n = 320,000); O75608; inhibition, % at 5.9 µM; recombinant LYPLA1, FP-Rh probe fluorescence polarization;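 active means inhibition above the mean of all tested compounds plus 3 SD, set per campaign, cut at about 14% in these data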;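 further: inhibitors block serine hydrolase probe labeling of LYPLA1 so polarization falls; 0% = enzyme with DMSO and 100% = wells lacking LYPLA1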
PP1 counter = PP1-alpha (human) inhibition in PP5 counter-screen; P62136; purified PP1alpha, OMFP fluorescence; inhibition, % at 6.7 µM; actives 0.9% (n = 320,000);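 active means inhibition above the mean inhibition of all tested compounds plus 3 SD, computed separately for each screening campaign, cut at about 15% in these data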
PME-1 primary = blocks human protein phosphatase methylesterase 1; Q9Y570; recombinant PME-1, FP-Rh probe fluorescence polarization; inhibition, % at 5.9 µM; actives 0.53% (n = 320,000); AID 2130;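 active means inhibition above the campaign mean of all compounds plus 3 SD, cut at about 26% in these data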;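 further: competitive labeling of PME-1 active site by serine hydrolase directed probe; 0% = PME-1 with DMSO and 100% = wells lacking PME-1 enzyme; inhibitors block probe labeling so polarization falls and inhibition rises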
PP5 conf = confirmation of human PP5 phosphatase inhibitors. shares compounds with PP5 inh. Purified PP5, fluorogenic phosphatase substrate, fluorescence. inhibition, % at 6.7 µM. actives 22% (n = 460). AID 2331; in the data active means inhibition above about 9.5%
PP1 inh counter = inhibits human PP1 phosphatase in PP5 counter-screen | shares compounds with PP5 inh | PP1 enzyme, fluorescent phosphatase substrate | inhibition, % at 6.7 µM | actives 4% (n = 460) | AID 2355; in the data active means inhibition above about 16%
Starred values were filed as active, the others as inactive; x = no result given.

SMILES	PP5 inh	Fam108B inh	LYPLA2 inh	LYPLA1 inh	PP1 counter	PME-1 primary	PP5 conf	PP1 inh counter
CC(C)NC(=O)c1ccccc1NC(=O)CCc1ccccc1	10*	4	8	3	4	0	-2	-3
CC(=O)c1cccc(NC(=O)C2CCN(C(=O)c3cccs3)CC2)c1	3	2	1	-1	6	2	x	x
COc1ccc2nc(-c3ccccc3)[nH]c2c1	2	-1	-1	0	-2	-1	x	x
CCCn1c(=O)c(C(=O)OCC)c(O)c2cc(Br)ccc21	4	-3	-6	-4	4	0	x	x
CCOC(=O)N1CCN(C(=O)c2cccn3c(=O)c4cc(Cl)ccc4nc23)CC1	11*	0	8	-1	1	4	-5	-5
Cc1ccnc(NC(=O)COC(=O)c2ccc(F)cc2F)n1	15*	-12	7	7	-5	5	-5	-5
CCOc1ccc(NC(=O)N2CCC(C(N)=O)(N3CCCCC3)CC2)cc1	11*	2	3	-2	-8	5	-2	-1
COc1cccc(-c2ccc3nnc(SCC(=O)Nc4ccc(NC(C)=O)cc4)n3n2)c1	-2	-4	-4	-4	4	-7	x	x
CCOC(=O)N1CCN(C(=O)c2ccc3c(c2)N=C(C)c2cc(Cl)ccc2S3)CC1	2	-2	6	-2	9	2	x	x
O=C(C1=C[C@@H](c2csc3ccccc23)C[C@@H](OCc2ccc(CO)cc2)O1)N1CCN(Cc2ccccc2)CC1	5	-6	-2	-6	9	-3	x	x
CCC(C)NC(=O)c1cc(-c2ccc3c(c2)OCO3)on1 (stereo unspecified)	0	0	-2	0	-2	-3	x	x
CCOc1ccc(NC(=O)c2ccccc2OCC(=O)c2ccc(C)cc2)cc1	9.8*	1	5	0	5	-6	2	-2
CC(C)C(=O)Nc1nnc(SCC(=O)Nc2ccc3c(c2)OCCO3)s1	13*	-5	6	-1	-10	-6	-5	-2
O=C(NNC(=O)C1CCC1)c1cccc(Cl)c1	2	x	-5	-3	-3	2	x	x
Cc1ccc(NC(=O)CN(C)C(=O)c2cccnc2Nc2cccc(C(F)(F)F)c2)cc1	11*	-8	-33	-14	10	-10	9	10
O=C(NC1CCCCC1)c1ccc(-n2cnnn2)cc1	-2	-1	-4	-1	-5	-7	x	x
COc1ccc(NC2=NCC(=O)N2Cc2cccs2)cc1	0	-2	14	2	-4	1	x	x
CC(=O)N(CN1C(=O)c2ccc([N+](=O)[O-])cc2C1=O)c1cccc(C(=O)O)c1	23*	3	0	-3	0	-2	-2	-4
Clc1cccc(OCCCCCN2CCOCC2)c1	10*	-5	2	-2	-1	1	-5	-5
CCc1ccc(CN(C)C(=O)CCc2nc3ccccc3n(-c3ccc(OC)cc3)c2=O)cc1	10*	-5	-8	-8	4	-8	2	2
CCC(C)[C@H](NC(=O)Nc1ccc(C)cc1C)C(=O)O (stereo partly specified)	1	0	4	2	1	-4	x	x
CCOC(=O)N1CCN(S(=O)(=O)c2ccc(OC)c(C(=O)N3CCCCC3)c2)CC1	-2	0	6	0	-1	3	x	x
COC(=O)CSc1nc2ccc(NC(=O)CSc3nnnn3Cc3ccccc3)cc2s1	0	-5	-5	-12	0	-10	x	x
CC(C)(C)NCC(O)COc1ccccc1C1CCCC1 (stereo unspecified)	3	1	-3	-1	1	-1	x	x
Cc1ccc(Nc2nc(/N=C/NO)n[nH]2)cc1C	11*	-1	-2	-2	2	-1	-4	-4
SMILES	PP5 inh	Fam108B inh	LYPLA2 inh	LYPLA1 inh	PP1 counter	PME-1 primary	PP5 conf	PP1 inh counter
O=C(CN1CCN(C(=O)c2ccco2)CC1)Nc1ccccc1-c1ccccc1	0	5	2	2	-3	0	x	x
CC(C)C[C@H](NC(=O)c1nc[nH]c1C(=O)N[C@@H](CC(C)C)C(=O)OC(C)(C)C)C(=O)OCc1ccccc1	6	-7	-11	-8	6	-9	x	x
CCOC(=O)c1c(C(F)(F)C(F)(F)C(F)(F)C(F)(F)F)n[nH]c1C	14*	-7	0	1	12	-3	9.9*	13
O=C(/C=C/c1ccco1)NC(=S)Nc1ccccc1N1CCOCC1	9.7*	0	4	-5	-1	7	0	1
COc1ccccc1NC(=O)C1CC(C(C)C)OC1=O (stereo unspecified)	0	-2	-1	0	-11	-6	x	x
O=C1c2ccccc2C(=O)C1(O)O	16*	x	7	1	5	1	5	14
CCOc1ccc(C2c3cc(OC)c(OC)cc3CC(=O)N2c2ccc(OC)cc2)cc1 (stereo unspecified)	9.7*	3	-1	-1	2	3	1	0
CCOc1ccc(C(=O)/C=C/c2cn(CN3CCN(C)CC3)c3ccccc23)cc1	11*	4	-9	-10	7	-33	0	-1
COc1cc(/C=C/C(=O)Nc2cc(C(F)(F)F)ccc2Cl)cc(OC)c1OC	9.9*	-5	-6	-15	5	-15	4	3
CC(C)C[C@H](NC(=O)c1[nH]cnc1C(=O)Nc1ccccc1)C(=O)OC(C)(C)C	9.8*	-5	-9	-6	7	-5	7	6
Cc1cccc(-c2nnc(NC(=O)c3ccc(Cl)cc3)o2)c1	9.6*	10	-2	2	11	-4	1	24*
CCOC(=O)c1c(NC(=O)C2C3CCC(O3)C2C(=O)O)sc2c1CCCC2 (stereo unspecified)	14*	-4	-6	-3	9	-1	11*	7
C#Cc1ccc([C@H]2C=C(C(=O)Nc3ccccc3)O[C@@H](OCc3ccc(CO)cc3)C2)cc1	3	-15	-21	-16	14	-18	x	x
CCOC(=O)C1CCN(C(=O)c2[nH]c3ccc(OC)cc3c2C)CC1	-1	3	-7	0	-3	3	x	x
COc1ccccc1NC(=O)CSc1nc(=O)n(Cc2ccncc2)c2c1CCCC2	0	2	4	-1	-2	1	x	x
